Results taken from PubChem BioAssay AID624330 (Southern Research Specialized Biocontainment Screening …, 2012).
The whole screen tested about 340,000 compounds, of which about 2,100 (0.62%) were called active. A selection follows. Entries with a potency or affinity are not part of this list. Values without a mark were called inactive.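 How the source made its calls: active means first-screen hits whose inhibition reached a set limit at any dose in the follow-up dose series; inconclusive means inhibition above the set first-screen limit but never retested; inactive means the rest.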

biological target: Rac GTPase-activating protein 1 (Homo sapiens) (UniProt Q9H0H5); assay: MgcRacGAP GTPase-activating activity inhibitors, confirmation, biochemical, ADP Hunter fluorescence, primary and confirmatory (AID 624330); details: MgcRacGAP-stimulated Rac1 GTP hydrolysis, at 30 µM, stronger effect = higher value, GST-tagged Rac1 F28L mutant substrate;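 further: fluorescence reports GDP produced by GAP-driven GTP hydrolysis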
Sequence (Q9H0H5 whole entry, looked up): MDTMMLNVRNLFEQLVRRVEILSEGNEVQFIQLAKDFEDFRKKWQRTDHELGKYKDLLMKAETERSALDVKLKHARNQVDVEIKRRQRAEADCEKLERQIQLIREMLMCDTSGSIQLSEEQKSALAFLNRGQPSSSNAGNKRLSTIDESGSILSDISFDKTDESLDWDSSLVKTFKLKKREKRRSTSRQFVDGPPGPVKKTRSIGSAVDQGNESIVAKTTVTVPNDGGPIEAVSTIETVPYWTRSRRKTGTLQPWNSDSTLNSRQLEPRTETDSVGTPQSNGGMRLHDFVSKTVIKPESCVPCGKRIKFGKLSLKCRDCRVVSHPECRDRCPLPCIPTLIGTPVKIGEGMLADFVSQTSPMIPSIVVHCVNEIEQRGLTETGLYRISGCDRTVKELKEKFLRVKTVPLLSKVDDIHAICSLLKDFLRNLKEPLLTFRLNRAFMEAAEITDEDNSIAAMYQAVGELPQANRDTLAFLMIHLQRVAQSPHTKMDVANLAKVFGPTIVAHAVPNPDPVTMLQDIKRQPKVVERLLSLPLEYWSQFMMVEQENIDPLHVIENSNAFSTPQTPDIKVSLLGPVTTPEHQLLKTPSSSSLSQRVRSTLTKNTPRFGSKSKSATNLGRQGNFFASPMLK

Compound	inhibition [%]
NC(=O)CSC1=N/C(=C\c2ccco2)C(=O)N1c1ccc(OC(F)F)cc1	9.08
CCNC(=O)CSC1=N/C(=C\c2ccc(O)c(OCC)c2)C(=O)N1c1ccc(OC(F)F)cc1	7.81
CCC(C)[C@H](NC(=O)N1CCN(C)CC1)C(=O)OC (stereo partly drawn)	3.84
Cc1ccc(C(=O)Nc2cccc(Oc3ccccc3)c2)o1	1.9
c1ccc2[nH]c(CCCCc3nc4ccccc4[nH]3)nc2c1	7.39
Nc1ccc(C(=O)OCCCc2nc3cc4ccccc4cc3[nH]2)cc1	14.4
Nc1ccc(C(=O)OCCCc2nc3ccccc3[nH]2)cc1	10
c1ccc2[nH]c(CCCc3nc4ccccc4[nH]3)nc2c1	-1.49
Cc1ccc2nc(Cc3ccc(N)cc3)[nH]c2c1	6.07
c1ccc(Cc2nc3ccccc3[nH]2)cc1	-0.91
CCOCCCN(C(=O)CCC(=O)Nc1cc(C)on1)C(C(=O)NC(C)(C)C)c1ccccc1Cl (stereo not drawn)	5.98
COc1ccc(-c2c(NC(=O)CC(C)C)n(C)c3ccccc3c2=O)cc1OC	4.25
Cn1c(COc2ccc([N+](=O)[O-])cc2)nnc1SCC(=O)NCC1CCCO1 (stereo not drawn)	5.87
CCN(CC)CCCNc1nc(-c2ccccc2)nc2ccccc12	17.7
CCN(CC)CCCNc1nc2ccccc2[nH]1	7.22
CCCCCC(O)CCCC(=O)O (stereo not drawn)	7.64
CCCCCCCCCCCCCCC(O)C[N+](C)(CCO)CCO (stereo not drawn)	20.8
CCOc1ccc(-n2nc3c(SCCN4CCCC4)nnc(C)c3c2C)cc1	10.3
Oc1ccccc1Cc1c(O)ccc2ccccc12	23.7
c1ccc2c(c1)ccc1ccccc12	-3.62
COc1ccc2c(c1)S(=O)(=O)c1ccccc1N2	11.9

Compound	inhibition [%]
c1ccc2c(c1)Nc1nccnc1S2	28.4
Clc1cc2c(nn1)Nc1ccccc1S2	6.5
COc1ccc(N/C=C2/Sc3ccccc3NC2=O)cc1	17.3
FC(F)(F)c1cnc2c(c1)Nc1ccccc1S2	10.2
c1ccc2c(c1)Nc1cc3ccccc3cc1S2	14.6
Cn1c(N)c(C(=O)CSc2nnc(C3CC3)n2Cc2ccccc2)c(=O)[nH]c1=O	2.66
N#Cc1ccc(OCC(=O)N2CCN(S(=O)(=O)c3cccc(Cl)c3)CC2)cc1	-0.69
COc1ccc(NC(=O)CN(C)C(=O)/C=C/c2cn(-c3ccccc3)nc2-c2ccc(C)cc2)cc1	9.39
CCOC(=O)Cc1csc(NC(=O)c2csc(C)c2)n1	9.83
CCOc1ccccc1OCCOCCN1CCN(Cc2ccccc2)CC1	26.4
Cc1cc(OCCN2CCC(Cc3ccccc3)CC2)ccc1[N+](=O)[O-]	22
O=C(c1ccccc1)c1ccc(OCCOCCN2CCN(Cc3ccccc3)CC2)cc1	25.1
Cc1cc(OCCN2CCCC2)ccc1[N+](=O)[O-]	19.6
COc1cccc(NS(=O)(=O)c2c(C)nc3sccn3c2=O)c1	4.23
CCc1cc(C(=O)NCC(c2ccco2)N2CCCCC2)sc1C (stereo not drawn)	5.34
Cc1cccc(C(=O)OCC(=O)N2CCCCCC2)c1C	2.72
CCN(C[C@H]1N[C@@](Cc2ccccc2)(C(=O)OC)[C@H]2C(=O)N(Cc3ccccc3)C(=O)[C@@H]12)C(=O)Nc1ccc(C)cc1	4.71
CCOC(=O)c1ccc(NC(=S)N2CCC(C(N)=O)(N3CCCCC3)CC2)cc1	-1.44
CCN(CC)CCSc1nc(O)c(Cc2ccccc2)c(=O)n1-c1ccccc1	2.56
CN(C)S(=O)(=O)c1cc(NC(=O)CN2CCOCC2)ccc1Cl	2.76
Cc1ccccc1NC(=O)C(=O)NCCCN1CCOCC1	4.72

Compound	inhibition [%]
Cc1ccccc1C(=O)NCC(=O)Nc1ccc(C)c(S(=O)(=O)N2CCCCCC2)c1	-0.01
CCN1CCN(CC(=O)Nc2ccc(Cl)c(S(=O)(=O)N(C)C)c2)CC1	28.1
Cc1ccc(NC(=O)CN2CCOCC2)cc1S(=O)(=O)N1CCCCC1	7.06
O=C(CNCCN1CCOCC1)Nc1ccccc1Sc1ccccc1	24.9
Cc1ccc(NC(=O)CCl)cc1S(=O)(=O)N1CCCCCC1	4.4
Cc1ccc(C(=O)NCCCN2CCOCC2)cc1S(=O)(=O)N1CCCCC1	1.84
CC(Oc1cccc(Cl)c1)C(=O)N1CCN(c2ncccn2)CC1 (stereo not drawn)	3.63
O=C(Nc1ccccc1C(=O)O)c1cc(S(=O)(=O)N2CCOCC2)cs1	3.51
Cc1ccc(/C=N/N2CCN(C3c4ccccc4-c4ccccc43)CC2)o1	8.36
COc1ccc(N2CCN(C(=O)c3cc4c(s3)CCCCC4)CC2)cc1	14.7
COCCn1c(SCC(=O)N2CCCCCC2)nnc1-c1ccco1	3.7
CCC(CNC(=O)c1c(C)nn(-c2ccccc2)c1Cl)c1ccccc1 (stereo not drawn)	-0.7
Cc1ccc(S(=O)(=O)N2CCCCC2)cc1C(=O)N(C)CCOc1ccccc1	8.29
O=C(Cn1cnc2c(nnn2-c2ccc(F)cc2)c1=O)NCC1CCCO1 (stereo not drawn)	8.9
COc1cc(-c2csc(CCn3nc(C)cc3C)n2)cc(OC)c1OC	4.55
Cc1cc(C)n(CCc2nc3c4ccccc4n(CC#N)c(=O)n3n2)n1	3.22
COC(=O)C1CCN(S(=O)(=O)Cc2ccccc2Cl)CC1	7.49
COc1cc(OC)c(OC)cc1C#N	2.13
COc1cc2c(cc1OC)C1(CCCC1)CNC2C (stereo not drawn)	1.49
O=C(Nc1ccc(F)cc1)C(NC1CCCCC1)c1ccccc1 (stereo not drawn)	9.33
COc1ccc(C2=NS(=O)(=O)N(C)C(C(=O)N3CCCCC3C)=C2)cc1 (stereo not drawn)	2.61
